# Source: PubChem BioAssay
# Records with an inconclusive call do not appear. Active and inactive are the calls of the source.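 How the source made its calls, unless noted: active means normalized viability below 100% at a tested concentration; inactive means the rest.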
# Key:
# [1] = growth inhibition of DIPG glioma cells, dose response, cell-based, SU-DIPG-XVII, MIPE5.0, CellTiter-Glo, qHTS (AID 1347060; cut-off not given, nearly all actives have AC50 up to about 26 µM;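 on AC50: cells exposed to compound for 48 hours before viability readout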); conditions: SU-DIPG-XVII viability, CellTiter-Glo ATP luminescence
# [2] = growth inhibition of DIPG glioma cells, dose response, cell-based, SU-DIPG-XIII, MIPE4.0, CellTiter-Glo, qHTS (AID 1347061; cut-off not given, nearly all actives have AC50 up to about 37 µM;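 further: cells exposed to compound for 48 hours before readout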); conditions: SU-DIPG-XIII viability, CellTiter-Glo ATP luminescence
# [3] = growth inhibition of DIPG glioma cells, dose response, cell-based, JHH-DIPG-1, MIPE4.0, CellTiter-Glo, qHTS (AID 1347062; cut-off not given, nearly all actives have AC50 up to about 27 µM;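 on AC50: cells exposed to compound for two days before readout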); conditions: JHH-DIPG-1 viability, CellTiter-Glo ATP luminescence
# [4] = growth inhibition of DIPG glioma cells, dose response, cell-based, SU-DIPG-IV, MIPE4.0, CellTiter-Glo, qHTS (AID 1347063; cut-off not given, nearly all actives have AC50 up to about 30 µM;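 further: compound exposure lasted 48 hours before the viability readout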); conditions: SU-DIPG-IV viability, CellTiter-Glo ATP luminescence
# [5] = growth inhibition of DIPG glioma cells, dose response, cell-based, SU-DIPG-XIII, MIPE5.0, CellTiter-Glo, qHTS (AID 1347064; cut-off not given, nearly all actives have AC50 up to about 23 µM;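 on AC50: cells exposed to compound for 48 hours before the viability read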); conditions: SU-DIPG-XIII viability, CellTiter-Glo ATP luminescence
# [6] = viability loss in pontine glioma line – cell-based, SU-DIPG-XXV, MIPE5.0, CellTiter-Glo, qHTS, dose response (AID 1347065; cut-off not given, nearly all actives have AC50 up to about 26 µM;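 further: cells exposed to compound for 48 hours before ATP readout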); conditions: CellTiter-Glo ATP luminescence
# [7] = SU-DIPG-VI glioma cell viability, MIPE4.0 library, CellTiter-Glo luminescence, qHTS (AID 1347066; cut-off not given, nearly all actives have AC50 up to about 30 µM;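 further: cells exposed to compound for 48 hours before readout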); conditions: CellTiter-Glo ATP luminescence
# [8] = JHH-DIPG-1 glioma cell viability, MIPE5.0 library, CellTiter-Glo luminescence, qHTS (AID 1347067; cut-off not given, nearly all actives have AC50 up to about 26 µM;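 further: cells exposed to compound for 48 hours before readout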); conditions: JHH-DIPG-1 glioma viability, CellTiter-Glo ATP luminescence
# [9] = modifiers of HSF1 nuclear foci, imaging, Selleck Cancer Library (AID 1347162; in the data active means plate-normalised HSF1 focus index below about 0.46); conditions: human cells, at 10 µM; SSMD: measured here: HSF1 foci SSMD mean; cell count: measured here: cell number; plate-normalised HSF1 focus index: stronger effect = lower value
# [10] = ovarian cancer cell viability with rucaparib, profiling panel, oncology-focused library, rucaparib conditional (AID 1508598); conditions: patient-derived ovarian cancer cells, CellTiter-Glo viability, 144 h, stronger effect = lower value
# [11] = LFS_MB_P medulloblastoma growth inhibition, cell-based, chromothripsis tumors, cisplatin or BGB combos (AID 1671449; in the data active means inhibition above about 80%;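 further: cells exposed for 96 hours; 0% = vehicle DMSO and 100% = killing by high DMSO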); conditions: LFS_MB_P medulloblastoma cells
# [12] = HDN33 neuroblastoma growth inhibition, cell-based, chromothripsis tumors, cisplatin or BGB combos (AID 1671450; in the data active means inhibition above about 80%;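 further: cells exposed to compound for four days; 0% = vehicle DMSO and 100% = cell killing by high DMSO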); conditions: HDN33 neuroblastoma cells, stronger effect = higher value
# [13] = ICB984 medulloblastoma cell growth inhibition, synergistic combos for chromothripsis tumors, cisplatin or BGB combos (AID 1671451; call rule not given here;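 further: cells exposed for 96 hours before readout; 0% = vehicle DMSO and 100% = killing by high DMSO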); conditions: ICB984 medulloblastoma cells, drug combinations, stronger effect = higher value
# [14] = HTB85 osteosarcoma cell growth inhibition, synergistic combos for chromothripsis tumors, BGB or cisplatin IC20 combos (AID 1671453; in the data active means inhibition above about 80%;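 further: cells exposed for 96 hours before readout; 0% = vehicle DMSO and 100% = high DMSO killing control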); conditions: HTB85 osteosarcoma cells, drug combinations, stronger effect = higher value
# [15] = MDA-MB-436 breast carcinoma cell growth inhibition, synergistic combos for chromothripsis tumors, BGB or cisplatin combos (AID 1671458; call rule not given here;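 further: cells exposed for 96 hours; 0% = vehicle DMSO and 100% = killing by high DMSO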); conditions: MDA-MB-436 breast carcinoma growth inhibition, drug combinations, stronger effect = higher value
# [16] = growth inhibition of BT084 medulloblastoma cells, cell-based, ICGC_MB145, cisplatin and BGB IC40 combos (AID 1671461; in the data active means inhibition above about 80%;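 further: cells exposed to drugs for 96 hours; 0% = vehicle DMSO and 100% = high DMSO full killing control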); conditions: drug combinations, stronger effect = higher value
# [17] = growth inhibition of RCMB18 medulloblastoma cells, cell-based, cisplatin and BGB IC40 combos (AID 1671462; in the data active means inhibition above about 80%;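 further: cells exposed to compound for four days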); conditions: stronger effect = higher value
# [18] = SU-DIPG-XXV glioma cell viability, MIPE5.0 library, qHTS (AID 1347068; cut-off not given, nearly all actives have IC50 up to about 30 µM)
# [19] = sensitizers of A549 cells to miR-34 induction, primary screen, imaging, A549 dox-inducible miR-34, nuclei and caspase counts (AID 1347080;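 active means compounds whose cell count with miR-34 switched on is under 0.7 times the count with it off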); conditions: A549 miR-34 inducible, Hoechst nuclei count, 48 h
# [20] = survival rescue of mitochondrial mutant cells in low glucose, primary screen, MELAS cybrids, Rieske KO mouse fibroblasts, CellTiter-Glo (AID 1508586;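 active means mean z-score across replicates of 1.96 or higher in either the MELAS or the Rieske mutant cell line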;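 further: z relative to plate mean and SD of compound and empty wells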)
# [21] = at 0.000305 µM, OCI-C5x cells, with rucaparib 10 µM, 100% = cells with rucaparib alone
# [22] = at 0.000305 µM, OCI-C5x cells, without rucaparib
# [23] = at 0.000305 µM, OCI-P5x cells, with rucaparib 20 µM, 100% = cells with rucaparib alone
# [24] = at 0.000305 µM, OCI-P5x cells, without rucaparib
# [25] = at 0.00122 µM, OCI-C5x cells, with rucaparib 10 µM, 100% = cells with rucaparib alone
# [26] = at 0.00122 µM, OCI-C5x cells, without rucaparib
# [27] = at 0.00122 µM, OCI-P5x cells, with rucaparib 20 µM, 100% = cells with rucaparib alone
# [28] = at 0.00122 µM, OCI-P5x cells, without rucaparib
# [29] = at 0.00488 µM, OCI-C5x cells, with rucaparib 10 µM, 100% = cells with rucaparib alone
# [30] = at 0.00488 µM, OCI-C5x cells, without rucaparib
# [31] = at 0.00488 µM, OCI-P5x cells, with rucaparib 20 µM, 100% = cells with rucaparib alone
# [32] = at 0.00488 µM, OCI-P5x cells, without rucaparib
# [33] = at 0.0195 µM, OCI-C5x cells, with rucaparib 10 µM, 100% = cells with rucaparib alone
smiles,measurement,setting,value
O=C(/C=C/c1cccc(S(=O)(=O)Nc2ccccc2)c1)NO,AC50,[1],2.09 µM (active)
same,AC50,[2],15.2 µM (active)
same,AC50,[3],7.62 µM (active)
same,AC50,[4],3.4 µM (active)
same,AC50,[5],0.661 µM (active)
same,AC50,[6],0.742 µM (active)
same,AC50,[7],3.82 µM (active)
same,AC50,[8],0.742 µM (active)
same,SSMD,[9],-3.23
same,cell count,[9],7740
same,plate-normalised HSF1 focus index,[9],0.885 (inactive)
same,viability,[10]; [21],104% (inactive)
same,viability,[10]; [22],114% (inactive)
same,viability,[10]; [23],106% (inactive)
same,viability,[10]; [24],94% (active)
same,viability,[10]; [25],98.8% (active)
same,viability,[10]; [26],117% (inactive)
same,viability,[10]; [27],113% (inactive)
same,viability,[10]; [28],100% (inactive)
same,viability,[10]; [29],114% (inactive)
same,viability,[10]; [30],117% (inactive)
same,viability,[10]; [31],101% (inactive)
same,viability,[10]; [32],95% (active)
same,viability,[10]; [33],104% (inactive)
same,viability,"[10]; at 0.0195 µM, OCI-C5x cells, without rucaparib",119% (inactive)
same,viability,"[10]; at 0.0195 µM, OCI-P5x cells, with rucaparib 20 µM, 100% = cells with rucaparib alone",90.8% (active)
same,viability,"[10]; at 0.0195 µM, OCI-P5x cells, without rucaparib",88.4% (active)
same,viability,"[10]; at 0.0781 µM, OCI-C5x cells, with rucaparib 10 µM, 100% = cells with rucaparib alone",97.6% (active)
same,viability,"[10]; at 0.0781 µM, OCI-C5x cells, without rucaparib",112% (inactive)
same,viability,"[10]; at 0.0781 µM, OCI-P5x cells, with rucaparib 20 µM, 100% = cells with rucaparib alone",77.4% (active)
same,viability,"[10]; at 0.0781 µM, OCI-P5x cells, without rucaparib",75.3% (active)
same,viability,"[10]; at 0.313 µM, OCI-C5x cells, with rucaparib 10 µM, 100% = cells with rucaparib alone",77% (active)
same,viability,"[10]; at 0.313 µM, OCI-C5x cells, without rucaparib",75.9% (active)
same,viability,"[10]; at 0.313 µM, OCI-P5x cells, with rucaparib 20 µM, 100% = cells with rucaparib alone",43.7% (active)
same,viability,"[10]; at 0.313 µM, OCI-P5x cells, without rucaparib",63.5% (active)
same,viability,"[10]; at 1.25 µM, OCI-C5x cells, with rucaparib 10 µM, 100% = cells with rucaparib alone",12.7% (active)
same,viability,"[10]; at 1.25 µM, OCI-C5x cells, without rucaparib",12.1% (active)
same,viability,"[10]; at 1.25 µM, OCI-P5x cells, with rucaparib 20 µM, 100% = cells with rucaparib alone",17.8% (active)
same,viability,"[10]; at 1.25 µM, OCI-P5x cells, without rucaparib",35.8% (active)
same,viability,"[10]; at 5 µM, OCI-C5x cells, with rucaparib 10 µM, 100% = cells with rucaparib alone",5.06% (active)
same,viability,"[10]; at 5 µM, OCI-C5x cells, without rucaparib",5.35% (active)
same,viability,"[10]; at 5 µM, OCI-P5x cells, with rucaparib 20 µM, 100% = cells with rucaparib alone",2.89% (active)
same,viability,"[10]; at 5 µM, OCI-P5x cells, without rucaparib",3.18% (active)
same,inhibition,"[11]; at 0.5 µM, stronger effect = higher value",40.5% (inactive)
same,inhibition,"[11]; measured here: combination with BGB IC20, at 0.005 µM",-0.936%
same,inhibition,"[11]; measured here: combination with BGB IC40, at 0.005 µM",-11.3%
same,inhibition,"[11]; measured here: combination with BGB IC40, at 0.05 µM",-18.3%
same,inhibition,"[11]; measured here: combination with cisplatin, at 0.5 µM, stronger effect = higher value",101%
same,inhibition,"[11]; measured here: combination with cisplatin, at 5 µM, stronger effect = higher value",112%
same,inhibition,"[12]; BGB combo, at 5 µM",99.6%
same,inhibition,[12]; at 0.5 µM,28.3% (inactive)
same,inhibition,"[12]; cisplatin combo, at 5 µM",99.8%
same,inhibition,"[12]; measured here: with BGB IC20 combination, at 0.5 µM",17.9%
same,inhibition,"[12]; measured here: with cisplatin IC20 combination, at 0.5 µM",21.7%
same,inhibition,"[12]; single agent, at 5 µM",99.8%
same,inhibition,"[13]; BGB IC20 combo, at 0.005 µM",18.9%
same,inhibition,"[13]; BGB IC40 combo, at 0.005 µM",36.1%
same,inhibition,"[13]; BGB IC40 combo, at 0.05 µM",94.9%
same,inhibition,[13]; at 0.5 µM,-22.2% (inactive)
same,inhibition,"[13]; cisplatin combo, at 0.05 µM",94.8%
same,inhibition,"[13]; cisplatin combo, at 0.5 µM",-34.3%
same,inhibition,"[13]; cisplatin combo, at 5 µM",-34.9%
same,inhibition,"[13]; measured here: 5 uM single agent, at 5 µM",-35.3%
same,inhibition,[14]; at 0.5 µM,34.5% (inactive)
same,inhibition,"[14]; measured here: with BGB IC20, at 0.5 µM",8.9%
same,inhibition,"[14]; measured here: with BGB IC20, at 5 µM",99.2%
same,inhibition,"[14]; measured here: with cisplatin IC20, at 0.5 µM",49.8%
same,inhibition,"[14]; measured here: with cisplatin IC20, at 5 µM",99.8%
same,inhibition,"[14]; single agent, at 5 µM",99.7%
same,inhibition,[15]; at 0.5 µM,33.7% (inactive)
same,inhibition,"[15]; measured here: BGB combination, at 0.5 µM",25.2%
same,inhibition,"[15]; measured here: BGB combination, at 5 µM",62%
same,inhibition,"[15]; measured here: cisplatin combination, at 0.5 µM",26.3%
same,inhibition,"[15]; measured here: cisplatin combination, at 5 µM",66.1%
same,inhibition,[16]; at 0.5 µM,38.7% (inactive)
same,inhibition,"[16]; cisplatin combination, at 0.5 µM",58.9%
same,inhibition,"[16]; cisplatin combination, at 5 µM",102%
same,inhibition,"[16]; measured here: BGB IC40 combination 0.05 uM, at 0.05 µM",14.1%
same,inhibition,"[16]; single agent, at 5 µM",108%
same,inhibition,[17]; at 0.5 µM,32.4% (inactive)
same,inhibition,"[17]; cisplatin combo, at 5 µM",91.3%
same,inhibition,"[17]; measured here: BGB IC40 combination, at 0.05 µM",-15.7%
same,inhibition,"[17]; measured here: combination with cisplatin, at 0.5 µM",51.1%
same,inhibition,"[17]; single agent, at 5 µM",92.7%
O=C1c2ccccc2-[n+]2ccc3c([nH]c4ccccc43)c21,AC50,[1],2.35 µM (active)
same,AC50,[2],2.64 µM (active)
same,AC50,[3],0.743 µM (active)
same,AC50,[4],2.09 µM (active)
same,AC50,[5],2.35 µM (active)
same,AC50,[6],2.63 µM (active)
same,AC50,[7],1.66 µM (active)
same,AC50,[8],2.35 µM (active)
CCOc1ccn(-c2ccc(F)cc2)c(=O)c1C(=O)Nc1ccc(Oc2ccnc(N)c2Cl)c(F)c1,outcome,[1],inactive
same,outcome,[2],inactive
same,outcome,[3],inactive
same,AC50,[4],18.7 µM (active)
same,outcome,[5],inactive
same,AC50,[6],11.8 µM (active)
same,outcome,[7],inactive
same,outcome,[18],inactive
same,fold change,"[19]; stronger effect = lower value, cell number ratio, induced over uninduced",1.21 (inactive)
same,fold change,[19]; measured here: relative caspase fold change +Dox/-Dox,0.507
same,cell count,"[19]; measured here: total cells with miR-34 induction, stronger effect = lower value",5080
same,cell count,[19]; measured here: total cells without miR-34 induction,4210
same,SSMD,[9],2.9
same,cell count,[9],7130
same,plate-normalised HSF1 focus index,[9],1.11 (inactive)
same,z-score,"[20]; MELAS cybrid survival, CellTiter-Glo 48 h, stronger effect = higher value",-0.348 (inactive)
same,z-score,"[20]; Rieske KO mouse fibroblast survival, CellTiter-Glo 72 h",-0.0407
same,viability,[10]; [21],118% (inactive)
same,viability,[10]; [22],124% (inactive)
same,viability,[10]; [23],109% (inactive)
same,viability,[10]; [24],129% (inactive)
same,viability,[10]; [25],125% (inactive)
same,viability,[10]; [26],134% (inactive)
same,viability,[10]; [27],99.9% (active)
same,viability,[10]; [28],120% (inactive)
same,viability,[10]; [29],113% (inactive)
same,viability,[10]; [30],120% (inactive)
same,viability,[10]; [31],103% (inactive)
same,viability,[10]; [32],117% (inactive)
same,viability,[10]; [33],116% (inactive)
